The nature of assay [1]: inhibitors of TNFa-induced NFkB p65 translocation, primary screen, imaging, HUVEC, MLSMR starter and 10KST1 sets (AID 438;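 active means inhibition above 20% together with a positive visual image hit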;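 further: compound added about 3h40 before a 20 min TNFalpha stimulation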;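 on inhibition: signal is the nuclear over cytoplasmic p65 intensity ratio per well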). Conditions: HUVEC TNFa-induced p65 nuclear translocation; cell count: measured here: nuclei count (cytotoxicity indicator), at 2.08 µM; inhibition: at 2 µM, stronger effect = higher value, 0% TNFa-plus-vehicle, 100% no-TNFa wells.
The nature of assay [2]: reduction of polyQ htt aggregates in cells – imaging, exon1htt(103Q)mCFP cells, high-content imaging, primary screen (AID 483;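 active means visual image review flags a hit and inhibition of aggregation exceeds 20%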;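 further: compound exposure lasted 3 days before fixation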;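 on nuclei count: percent of the per-plate median nuclei count of sample wells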). Conditions: exon1htt(103Q)mCFP cell line, aggregate imaging, at 2 µM; inhibition of aggregation: stronger effect = higher value; nuclei count: measured here: cell count, toxicity.
A short description of assay [3]: endothelial E-selectin expression blockers – imaging, HUVEC, immunofluorescence, MLSMR starter and 10KST1 sets, primary screen (AID 487;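 active means visually confirmed hit in the image check and inhibition above 20%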;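 on inhibition: signal is fraction of cell area covered by stained E-selectin grains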;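 on nuclei count: 100% = median nuclei count of all wells on the same plate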). Conditions: HUVEC TNFalpha-induced E-selectin immunofluorescence imaging, at 2 µM; inhibition: stronger effect = higher value; nuclei count: measured here: cell number, toxicity.
For assay [4], the target named is Voltage-gated potassium channel subunit beta-2 (Rattus norvegicus) (UniProt P62483). The assay is described as follows: inhibitors of rat Kvbeta2 reductase activity – biochemical, NADPH fluorescence, primary screen (AID 622;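 active means fluorescence slope higher than the sample average by over 3 SD, cut at about -0.22 in these data, passing the limit was not always enough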;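 further: slope of raw intensity against log time taken from 70 to 1610 s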). Conditions: recombinant KvBeta, 4-cyanobenzaldehyde reduction, at 10 µM, stronger effect = higher value.
For assay [5] the target is unchanged. Nature of the assay: enhancers of rat Kvbeta2 NADPH turnover – biochemical, NADPH fluorescence, primary screen (AID 623;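 active means NADPH fluorescence slope more negative than the mean of all samples by about 3 SD, 99.7% confidence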;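 further: fluorescence intensity change per second fitted from 20 to 320 s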). Conditions: Recombinant KvBeta, NADPH fluorescence decrease slope, 10 min; at 10 µM; stronger effect = lower value.
Assay [6] concerns the target Alpha-2C adrenergic receptor (Homo sapiens) (UniProt P18825). The assay is described as follows: compounds altering alpha2C-coupled GIRK flux – cell-based, HEK293 alpha2C/GIRK1/2, thallium flux, primary screen (AID 624;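 active means fluorescence slope after compound addition differing from the mean of all screened samples at 99.7% confidence, in either direction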;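 further: slope of fluorescence ratio to pre-addition baseline per second over 15 to 24 s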). Conditions: thallium flux BTC fluorescence, at 10 µM, actives lie on both sides.
A short description of assay [7]: blockers of RIG-like receptor reporter activation – cell-based, Sendai virus stimulus, luciferase, 10K MLSCN set, TLR/RLR signaling modifier project, primary screen (AID 602276;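 active means inhibition at or above 50% at 10 µM; inactive means inhibition below 50%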;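 further: firefly luciferase from ISG56 promoter only with Renilla not read in this screen; 0% = Sendai virus plus DMSO and 100% = medium plus DMSO without virus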). Conditions: HEK293 RL24 IRF3 luciferase reporter, at 10 µM, stronger effect = higher value.
Assay [8] can be described thus: TLR3 IRF3 reporter activation blockers – cell-based, poly I:C stimulus, luciferase, 10K MLSCN set, primary screen (AID 602277). The conditions noted are these: HEK293-TLR3 RL24 IRF3 luciferase reporter, at 10 µM, stronger effect = higher value.

Activity calls are given as the source filed them.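 How the source made its calls, unless noted: active means inhibition of the reporter signal at or above 50%; inactive means inhibition below 50%.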

Chain of Alpha-2C adrenergic receptor (Homo sapiens) (P18825 whole entry, looked up): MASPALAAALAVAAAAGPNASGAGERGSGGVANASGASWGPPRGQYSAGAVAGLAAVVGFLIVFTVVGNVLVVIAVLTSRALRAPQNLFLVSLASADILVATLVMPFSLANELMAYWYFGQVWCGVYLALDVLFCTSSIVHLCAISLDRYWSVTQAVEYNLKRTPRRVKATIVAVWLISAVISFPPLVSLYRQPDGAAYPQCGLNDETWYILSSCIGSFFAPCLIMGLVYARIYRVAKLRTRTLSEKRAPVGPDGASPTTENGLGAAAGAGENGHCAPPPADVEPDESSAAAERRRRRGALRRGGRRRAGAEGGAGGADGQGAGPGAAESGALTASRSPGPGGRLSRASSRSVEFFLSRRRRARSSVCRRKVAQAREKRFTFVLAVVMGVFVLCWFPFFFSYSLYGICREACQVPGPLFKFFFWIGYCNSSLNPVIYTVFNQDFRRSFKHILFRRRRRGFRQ
Chain of Voltage-gated potassium channel subunit beta-2 (Rattus norvegicus) (P62483 whole entry, looked up): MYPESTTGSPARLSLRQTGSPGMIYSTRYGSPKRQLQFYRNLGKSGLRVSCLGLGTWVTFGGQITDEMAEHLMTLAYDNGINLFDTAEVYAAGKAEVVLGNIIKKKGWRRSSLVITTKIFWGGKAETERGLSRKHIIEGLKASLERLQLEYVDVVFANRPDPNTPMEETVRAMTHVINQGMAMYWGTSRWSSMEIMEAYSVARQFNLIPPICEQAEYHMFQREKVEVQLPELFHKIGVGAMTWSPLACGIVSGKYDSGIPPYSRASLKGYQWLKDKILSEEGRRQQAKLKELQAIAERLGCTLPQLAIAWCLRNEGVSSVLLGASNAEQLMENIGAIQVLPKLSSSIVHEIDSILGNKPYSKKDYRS

Usually inhibition stands for the change of the read-out against control, counted positive when it falls. Turning to `CCOc1ccc(Cn2nnc(C(=O)Nc3cc(C)cc(C)c3)c2N)cc1`, the cell count in assay [1] turned out to be 751. Besides, the inhibition in assay [1] was -0.6% (inactive); in assay [3] it was -46.9% (inactive); in assay [7] it was 2.58% (inactive); in assay [8], 9.37% (inactive). The inhibition of aggregation in assay [2] is 12.1% (inactive). Also, the nuclei count in assay [2] worked out at 100%; in assay [3] it was 108%. Besides, the fluorescence slope in assay [4] is -0.521 (inactive). Also, the NADPH fluorescence slope in assay [5] was -2.6e-05 (inactive). In addition, the slope in assay [6] was 0.00695 (inactive).

Take `O=C(c1csc2ccccc12)n1cccn1`: in assay [1], the cell count stood at 327. For the same compound, the inhibition in assay [1] is 5.6% (inactive); in assay [3], 4.5% (inactive); in assay [7], 19% (inactive); in assay [8], 21.3% (inactive). The inhibition of aggregation in assay [2] is 6% (inactive). The nuclei count worked out at 99.2% in assay [2] and 105% in assay [3]. In addition, the fluorescence slope in assay [4] was -0.502 (inactive). In assay [5], the NADPH fluorescence slope was -3.1e-05 (inactive). Further, the slope in assay [6] was 0.00494 (inactive).

As to `CCC1(C(=O)OC)NC(c2cccc(F)c2)C2C(=O)N(C)C(=O)C21` (stereo not given), in assay [1], the cell count stood at 715. In addition, the inhibition in assay [1] is -1.8% (inactive); in assay [3], -167% (inactive); in assay [7], 14.4% (inactive); in assay [8], 30.6% (inactive). Besides, the inhibition of aggregation in assay [2] was 11.4% (inactive). Also, the nuclei count in assay [2] worked out at 101%; in assay [3], 112%. The fluorescence slope in assay [4] is -0.272 (inactive). The NADPH fluorescence slope in assay [5] was -5.7e-05 (inactive). Also, the slope in assay [6] was 0.00554 (inactive).

In the case of `Cc1ccc(-c2nnn(CC(=O)N(Cc3ccco3)C(C(=O)NC(C)(C)C)c3cccs3)n2)o1` (stereo not given), in assay [1], the cell count was determined as 643. Further, the inhibition in assay [1] is 3.5% (inactive); in assay [3] it was -43.9% (inactive); in assay [7] it was 9.52% (inactive); in assay [8], 12.3% (inactive). Also, the inhibition of aggregation in assay [2] is 4.8% (inactive). Moreover, the nuclei count in assay [2] stood at 85.8%; in assay [3], 117%. In addition, the fluorescence slope in assay [4] was -0.595 (inactive). Further, the NADPH fluorescence slope in assay [5] was -7.2e-05 (inactive). Moreover, in assay [6], the slope is 0.00341 (inactive).

In the case of `O=C(CCOc1ccccc1)NCc1ccccc1`, in assay [1], the cell count stood at 729. The inhibition is -17.6% (inactive) in assay [1], 12.7% (inactive) in assay [3], 11.5% (inactive) in assay [7] and 12.3% (inactive) in assay [8]. In addition, the inhibition of aggregation in assay [2] is -3.7% (inactive). The nuclei count in assay [2] amounted to 97.3%; in assay [3], 114%. Moreover, the fluorescence slope in assay [4] was -0.559 (inactive). Further, the NADPH fluorescence slope in assay [5] was 7.4e-05 (inactive). The slope in assay [6] was 0.00548 (inactive).

For the compound `CC(C)CCn1c(NCCc2ccccc2)nc2c1c(=O)n(C)c(=O)n2C`, the cell count in assay [1] was 753. Besides, the inhibition in assay [1] is -8% (inactive); in assay [3], -17.6% (inactive); in assay [7], 9.59% (inactive); in assay [8] it was 32.1% (inactive). In assay [2], the inhibition of aggregation was 1.3% (inactive). Also, the nuclei count came to 120% in assay [2] and 108% in assay [3]. Also, the fluorescence slope in assay [4] is -0.409 (inactive). Moreover, in assay [5], the NADPH fluorescence slope was -7.3e-05 (inactive). Moreover, in assay [6], the slope was 0.00481 (inactive).

For the compound `CN(c1ccc(OCc2nnc(-c3ccccc3)o2)cc1)S(=O)(=O)c1ccccc1`, in assay [1], the cell count came out at 587. The inhibition in assay [1] is 10.1% (inactive); in assay [3], 21.6% (inactive); in assay [7], 11.5% (inactive); in assay [8], -5.42% (inactive). Moreover, the inhibition of aggregation in assay [2] is 13.2% (inactive). Besides, the results for the nuclei count in assay [2] and in assay [3] were 95% and 82%, respectively. For the same compound, the fluorescence slope in assay [4] was -0.335 (inactive). For the same compound, in assay [5], the NADPH fluorescence slope was -5.4e-05 (inactive). For the same compound, in assay [6], the slope was 0.00414 (inactive).

Regarding `COC(=O)CCC(=O)Nc1cccc(Br)c1`, the cell count in assay [1] was 495. Further, the inhibition in assay [1] is -5.7% (inactive); in assay [3], 56.2% (active); in assay [7], 9.55% (inactive); in assay [8], 17.4% (inactive). For the same compound, the inhibition of aggregation in assay [2] is -24.7% (inactive). In addition, the nuclei count in assay [2] was 111%; in assay [3], 91.4%. The fluorescence slope in assay [4] was -0.478 (inactive). In addition, the NADPH fluorescence slope in assay [5] was -0.000246 (inactive). For the same compound, the slope in assay [6] was 0.00597 (inactive).

For the compound `O=C(CCN1C(=O)C2C3C=CC(C3)C2C1=O)N1CCN(c2ccccc2Cl)CC1` (stereo not given), the cell count in assay [1] was 776. Also, the inhibition in assay [1] is -18.1% (inactive); in assay [3], 2.5% (inactive); in assay [7], 10.7% (inactive); in assay [8], 11.9% (inactive). In addition, the inhibition of aggregation in assay [2] was -5% (inactive). Besides, the results for the nuclei count in assay [2] and in assay [3] were 123% and 107%, respectively. In assay [4], the fluorescence slope was -0.399 (inactive). Moreover, the NADPH fluorescence slope in assay [5] was -4.7e-05 (inactive). The slope in assay [6] is 0.00465 (inactive).

`O=C(CC1Oc2ccc(Cl)cc2NC1=O)NC1CCCCCC1` (stereo not given): the cell count in assay [1] turned out to be 615. For the same compound, the inhibition in assay [1] was -4.3% (inactive); in assay [3], 0.7% (inactive); in assay [7], 8.85% (inactive); in assay [8] it was 6.03% (inactive). Moreover, the inhibition of aggregation in assay [2] was 19.5% (inactive). In addition, the nuclei count in assay [2] is 51.7%; in assay [3], 100%. In assay [4], the fluorescence slope is -0.544 (inactive). In addition, in assay [5], the NADPH fluorescence slope was -3.7e-05 (inactive). Besides, the slope in assay [6] was 0.00511 (inactive).
